Assay results from PubChem BioAssay AID504582 (Broad Institute, 2011).
Among all 340,000 compounds or so, about 2,300 (0.68%) were called active. The sample as a whole holds a higher share of actives than the screen did. Unmarked numbers belong to inactive results. Rule as the data show it: active = growth rescue above about 28% (passing the limit was not always enough); inconclusive = no clear call, values can overlap the other calls.

Test: rescue of yeast from PfHsp40 toxicity, primary screen, S. cerevisiae, ATP luminescence (AID 504582);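 also: yeast W303a lacking pdr1 and pdr3 grown in galactose medium; growth measured after three days at 30 °C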
Settings: S. cerevisiae expressing PfHsp40, growth rescue, at 12.5 µM, active compounds read high

Q: For `COc1ccccc1C(=O)NCC(=O)OCC(=O)Nc1nnc(-c2ccccc2)o1`, which growth rescue is on record?
A: -1.88%

Q: For `COc1cc(C)c(C)cc1S(=O)(=O)N1CCCc2ccccc21`, which growth rescue is on record?
A: -0.881%

Q: Which growth rescue does the source give for `Cc1c(NC(=O)CSc2cccc3cccnc23)c(=O)n(-c2ccccc2)n1C` here?
A: 5.35%

Q: With `COc1ccc(NCc2nnc(SCc3ccccc3)n2-c2ccc(OC)cc2)cc1` as the compound, how does the growth rescue read?
A: -1.36%

Q: For `CCOC(=O)CNC(=O)CSc1ncccc1-c1nc2ccccc2[nH]1`, which growth rescue is on record?
A: 0.257%

Q: With `COc1ccc(NC(=O)C/C(C)=N/NC(=O)c2cnccn2)cc1Cl` as the compound, how does the growth rescue read?
A: -1.24%

Q: For `CC1(C(=O)O)CCC(C(=O)Nc2ccc(Cl)c(Cl)c2)C1(C)C` (stereo not given), which growth rescue is on record?
A: -0.486%

Q: With `CC1CCCC(NC(=O)c2cc(S(=O)(=O)N3CCCCC3)ccc2Cl)C1C` (stereo not given) as the compound, how does the growth rescue read?
A: 2.29%

Q: Which growth rescue does the source give for `Cc1cc(C(=O)NCCc2ccc(Cl)cc2)n(-c2ccccc2)n1` here?
A: 0.0165%

Q: Which growth rescue does the source give for `CCCc1nc(SCC(=O)Nc2ccc(S(=O)(=O)N(C)C)cc2)c2ccccc2n1` here?
A: 56.5% (active)

Q: With `CC1=CC(C)(C)N(C(=O)CSc2nnc(-c3ccccc3)o2)c2ccc(C)cc21` as the compound, how does the growth rescue read?
A: 81.1% (active)

Q: Which growth rescue does the source give for `O=[N+]([O-])c1ccc(N2CCN(S(=O)(=O)c3ccccc3)CC2)cc1N1CCc2ccccc2C1` here?
A: -0.201%

Q: With `O=C(CSc1ccccn1)N1CCN(S(=O)(=O)c2ccc(Cl)cc2)CC1` as the compound, how does the growth rescue read?
A: -0.63%

Q: Which growth rescue does the source give for `COc1ccc(N2CCN(C(=O)CCNC(=O)c3ccc(Br)cc3)CC2)cc1` here?
A: 156% (active)

Q: With `COc1ccc(C2OC(=O)CC2C(=O)NC(C)C)cc1` (stereo not given) as the compound, how does the growth rescue read?
A: -0.42%

Q: For `O=C(NNc1cc(Cl)ccc1Cl)c1cccnc1Cl`, which growth rescue is on record?
A: 0.035%

Q: Which growth rescue does the source give for `O=C(CCc1nnc2ccc(NCCCN3CCCC3=O)nn12)NCc1ccccc1Cl` here?
A: -0.483%

Q: Which growth rescue does the source give for `COC(=O)C1=NNC2(c3ccc(C)cc3)C(=O)N(c3cccc(C)c3C)C(=O)C12` (stereo not given) here?
A: -0.596%

Q: With `CC1CCCN(CC(O)COCc2ccccc2)C1` (stereo not given) as the compound, how does the growth rescue read?
A: -0.272%

Q: Which growth rescue does the source give for `O=C(COC(=O)c1ccc([N+](=O)[O-])o1)NC12CC3CC(CC(C3)C1)C2` here?
A: 364% (active)

Q: For `COc1ccccc1/C=N\Nc1cc(C)nc(-n2nc(C)cc2C)n1`, which growth rescue is on record?
A: 143% (active)

Q: For `CCCCCCCCn1c2c(c(=N)c3c1CCC3)CCCC2`, which growth rescue is on record?
A: -1.32%

Q: For `C/C(Cn1nnc2ccccc21)=N\OC(=O)c1cc(F)c(F)cc1Cl`, which growth rescue is on record?
A: 0.415%

Q: For `Cc1cc(C)cc(N)c1`, which growth rescue is on record?
A: -0.449%

Q: With `COC(=O)/C=C\C(=O)Nc1cccc([N+](=O)[O-])c1` as the compound, how does the growth rescue read?
A: 233% (active)

Q: With `Cn1cncc1C#Cc1c(-c2ccsc2)sc2ccccc12` as the compound, how does the growth rescue read?
A: 311% (active)

Q: Which growth rescue does the source give for `O=C(CN1C(=O)C2C3C=CC(C3)C2C1=O)Nc1nc(-c2ccccn2)cs1` (stereo not given) here?
A: -0.446%

Q: With `COc1ccc(-c2cc(C(=O)NCCCN3CCOCC3)no2)cc1` as the compound, how does the growth rescue read?
A: 0.263%

Q: Which growth rescue does the source give for `Cn1cccc1C(C#N)c1ccccc1C#N` (stereo not given) here?
A: -0.257%

Q: For `CC1(C)C2CCC1(C)C(OC(=O)c1ccc(O)cc1)C2` (stereo not given), which growth rescue is on record?
A: 518% (active)

Q: For `Cc1ccc(NC(=O)CN(C)C(=O)COC(=O)C(C)(C)Oc2ccc(Cl)cc2)cc1`, which growth rescue is on record?
A: -0.952%

Q: With `Cc1cc(C)n(CC(O)COc2ccc(C(C)(C)C)cc2)n1` (stereo not given) as the compound, how does the growth rescue read?
A: 0.193%

Q: With `CCc1cc2c(=O)c(-c3ccon3)c(N)oc2cc1OC` as the compound, how does the growth rescue read?
A: -0.783%

Q: Which growth rescue does the source give for `CC(=O)N(OCc1ccc(OC(C)C)c(Cl)c1)C(C)=O` here?
A: -0.894%

Q: For `O=C(CN1C(=O)NC2(CCCCC2)C1=O)NCCC1=CCCCC1`, which growth rescue is on record?
A: -1.2%

Q: For `CCCCNc1c(-c2ccc(OC)c(Sc3ccc(OC)cc3)c2)nc2ccc(Cl)cn12`, which growth rescue is on record?
A: 19.1%

Q: For `COc1ccc(C2N=C(N)N=C(N)N2c2ccccc2)cc1OC` (stereo not given), which growth rescue is on record?
A: 0.038%

Q: Which growth rescue does the source give for `Cn1c(C(=O)N2CCCC(C(=O)NCc3ccccc3)C2)cc2sccc21` (stereo not given) here?
A: 0.412%

Q: With `O=C(CCC(=O)N1CCCC1)Nc1ccc([N+](=O)[O-])cc1` as the compound, how does the growth rescue read?
A: -0.401%

Q: Which growth rescue does the source give for `COC(=O)Cc1cc(=O)n(-c2nc3ccccc3s2)[nH]1` here?
A: 103% (active)

Q: For `Cc1ccccc1Nc1nnc(SCC(=O)c2cc3ccccc3o2)s1`, which growth rescue is on record?
A: 0.609%

Q: With `CSCc1cc(N2CCOCC2)nc(SCc2ccc(Cl)cc2Cl)n1` as the compound, how does the growth rescue read?
A: 21.9%

Q: With `CC(C)(C)NC(=O)c1ccc(Cn2cc(C(F)(F)F)ccc2=O)cc1` as the compound, how does the growth rescue read?
A: -0.625%

Q: Which growth rescue does the source give for `CCOC(=O)N1CCN(CC(=O)n2c(C)c(C)c3ccccc32)CC1` here?
A: 1.25%

Q: With `Cc1cccc(NC(=O)c2ccc(S(=O)(=O)N(C)c3ccccc3)cc2)n1` as the compound, how does the growth rescue read?
A: -1.12%

Q: For `CCN(CC(=O)Nc1c(F)cccc1F)C(=O)CN1c2cccc3cccc(c23)S1(=O)=O`, which growth rescue is on record?
A: 0.416%

Q: For `COc1ccccc1NC(=S)N1CCN(C(c2ccccc2)c2ccccc2)CC1`, which growth rescue is on record?
A: -0.67%

Q: For `Cc1ccnc2nc(C(=O)Nc3nnc(-c4ccccc4)o3)nn12`, which growth rescue is on record?
A: -0.238%

Q: With `Cc1cc(S(=O)(=O)NC2CCCC2)ccc1-n1cnnn1` as the compound, how does the growth rescue read?
A: 0.47%

Q: Which growth rescue does the source give for `COc1cc(C=NNC(=O)c2cccnc2)ccc1OC(=O)c1ccccc1F` here?
A: 1.77%
